The source of these data is the supplement of paper PMC9492666.

Counter-ions that a name gives are not always drawn.
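Also: viability read by CCK-8 kit in 96-well plates, part of a combination screen pairing lipid-metabolism-targeting compounds with erastin.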

The test deals with HCC1937. Description: relative cell viability, compound + erastin, vs DMSO (fraction of DMSO control); higher = less growth inhibition. The note with it: 72 h.
Regarding `C[C@H](CCCC(C)(C)O)[C@H]1CC[C@H]2[C@@H]3CC=C4C[C@@H](O)CC[C@]4(C)[C@H]3CC[C@]12C` [25-Hydroxycholesterol] + CCOc1ccccc1-n1c(C(C)N2CCN(C(=O)COc3ccc(Cl)cc3)CC2)nc2ccccc2c1=O [erastin], the relative cell viability is 0.745.
The same measure for `O=C(NC1CCN(CCCCC2(C(=O)NCC(F)(F)F)c3ccccc3-c3ccccc32)CC1)c1ccccc1-c1ccc(C(F)(F)F)cc1` [Lomitapide] + CCOc1ccccc1-n1c(C(C)N2CCN(C(=O)COc3ccc(Cl)cc3)CC2)nc2ccccc2c1=O [erastin]: 0.201.
The same measure for `COC(=O)c1sccc1S(=O)(=O)Nc1ccc(Nc2ccccc2)cc1OC` + CCOc1ccccc1-n1c(C(C)N2CCN(C(=O)COc3ccc(Cl)cc3)CC2)nc2ccccc2c1=O [erastin]: 0.529.
Under `O=C(O)Cc1cccc(OCCCN(Cc2cccc(C(F)(F)F)c2Cl)CC(c2ccccc2)c2ccccc2)c1` + CCOc1ccccc1-n1c(C(C)N2CCN(C(=O)COc3ccc(Cl)cc3)CC2)nc2ccccc2c1=O [erastin] stands 0.855; under `CC(C)CCC[C@@H](C)[C@H]1CC[C@H]2[C@@H]3CC=C4C[C@@H](O)CC[C@]4(C)[C@H]3CC[C@]12C` [Cholesterol] + CCOc1ccccc1-n1c(C(C)N2CCN(C(=O)COc3ccc(Cl)cc3)CC2)nc2ccccc2c1=O [erastin], 0.901.
As to `O=c1c(O[C@@H]2O[C@H](CO)[C@@H](O)[C@H](O)[C@H]2O)c(-c2ccc(O)cc2)oc2cc(O)cc(O)c12` [Astragalin] + CCOc1ccccc1-n1c(C(C)N2CCN(C(=O)COc3ccc(Cl)cc3)CC2)nc2ccccc2c1=O [erastin], the relative cell viability was 0.584.
As to `CC(C)c1cc(C(C)C)c(CC(=O)NS(=O)(=O)Oc2c(C(C)C)cccc2C(C)C)c(C(C)C)c1` [Avasimibe] + CCOc1ccccc1-n1c(C(C)N2CCN(C(=O)COc3ccc(Cl)cc3)CC2)nc2ccccc2c1=O [erastin], the relative cell viability was found to be 0.508.
The same measure for `O=C(O)CCn1c2c(c3ccccc31)C[C@H](NS(=O)(=O)c1ccc(F)cc1)CC2` [Ramatroban] + CCOc1ccccc1-n1c(C(C)N2CCN(C(=O)COc3ccc(Cl)cc3)CC2)nc2ccccc2c1=O [erastin]: 0.494.
The same measure for `COc1ccc(-c2cc(=O)c3c(O)c(OC)c(OC)c(OC)c3o2)cc1OC` + CCOc1ccccc1-n1c(C(C)N2CCN(C(=O)COc3ccc(Cl)cc3)CC2)nc2ccccc2c1=O [erastin]: 0.573; for `O=S(=O)(c1ccccc1)N(CC(F)(F)F)c1ccc(C(O)(C(F)(F)F)C(F)(F)F)cc1` + CCOc1ccccc1-n1c(C(C)N2CCN(C(=O)COc3ccc(Cl)cc3)CC2)nc2ccccc2c1=O [erastin]: 0.835.
Turning to `COc1ccc(CN2CCNCC2)c(OC)c1OC` [Trimetazidine dihydrochloride] + CCOc1ccccc1-n1c(C(C)N2CCN(C(=O)COc3ccc(Cl)cc3)CC2)nc2ccccc2c1=O [erastin], the relative cell viability stood at 0.786.
Turning to `CCCCCCCCCCCCCCCC(=O)NCCO` [Palmidrol] + CCOc1ccccc1-n1c(C(C)N2CCN(C(=O)COc3ccc(Cl)cc3)CC2)nc2ccccc2c1=O [erastin], the relative cell viability was determined as 0.91.
Consider `CC1=C(C)C(=O)C(C(CCCCCC(=O)O)c2ccccc2)=C(C)C1=O` (configuration not stated) [Seratrodast] + CCOc1ccccc1-n1c(C(C)N2CCN(C(=O)COc3ccc(Cl)cc3)CC2)nc2ccccc2c1=O [erastin], for which the relative cell viability was found to be 0.851.
On to `CC(C)(C)c1ccc(-c2nc3ccccc3[nH]2)cc1` + CCOc1ccccc1-n1c(C(C)N2CCN(C(=O)COc3ccc(Cl)cc3)CC2)nc2ccccc2c1=O [erastin], for which the relative cell viability was found to be 0.225.
Turning to `NC(=O)c1cnccn1` [Pyrazinamide] + CCOc1ccccc1-n1c(C(C)N2CCN(C(=O)COc3ccc(Cl)cc3)CC2)nc2ccccc2c1=O [erastin], the relative cell viability is 0.791.
Turning to `C[C@H](CCC(=O)O)[C@H]1CC[C@H]2[C@@H]3C[C@H](O)[C@@H]4C[C@H](O)CC[C@]4(C)[C@H]3CC[C@]12C` [Hyodeoxycholic acid] + CCOc1ccccc1-n1c(C(C)N2CCN(C(=O)COc3ccc(Cl)cc3)CC2)nc2ccccc2c1=O [erastin], the relative cell viability stood at 0.767.
On to `C[C@@H]1O[C@@H](O[C@H]2[C@H](Oc3cc(O)c4c(c3)O[C@H](c3ccc(O)cc3)CC4=O)O[C@H](CO)[C@@H](O)[C@@H]2O)[C@H](O)[C@H](O)[C@H]1O` [Naringin] + CCOc1ccccc1-n1c(C(C)N2CCN(C(=O)COc3ccc(Cl)cc3)CC2)nc2ccccc2c1=O [erastin], for which the relative cell viability is 0.902.
